# Bioassay records deposited in PubChem BioAssay by National Center for Advancing Translational Sciences (NCATS).
# NIH3T3 tox: NIH 3T3 cell cytotoxicity; Potency, µM (doses to about 96.7 µM), for inactives: at the top dose activity change, negative = cytotoxicity, hits mostly inhibitors; NIH 3T3 viability, CellTiter-Glo ATP luminescence, 48-72 h; AID 1345082; 94,000 tested, 4.3% active; further: on the % scale 0 is the no-effect control and ±100 the full control effect; nearly all actives have a fitted effect of over 55% in size
#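 Mouse fibroblast NIH 3T3 cells, 400 per well, received compound via pintool and were incubated for 48 or 72 hr prior to CellTiter-Glo ATP luminescence measurement.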
# NPR1 antag: human Npr1 receptor antagonism | P16066 | HEK293 hNpr1 GloSensor cGMP, ANP-stimulated luminescence | Potency, µM (top dose mostly 46.3 µM), inactives show top-dose activity change, negative = inhibition, hits mostly inhibitors | 76,000 tested, 1.6% active | AID 1347048; calls by dose curve; further: on the % scale 0 is the no-effect control and ±100 the full control effect; nearly all actives have a fitted effect of over 60% in size
# Target sequence (P16066 whole entry, looked up): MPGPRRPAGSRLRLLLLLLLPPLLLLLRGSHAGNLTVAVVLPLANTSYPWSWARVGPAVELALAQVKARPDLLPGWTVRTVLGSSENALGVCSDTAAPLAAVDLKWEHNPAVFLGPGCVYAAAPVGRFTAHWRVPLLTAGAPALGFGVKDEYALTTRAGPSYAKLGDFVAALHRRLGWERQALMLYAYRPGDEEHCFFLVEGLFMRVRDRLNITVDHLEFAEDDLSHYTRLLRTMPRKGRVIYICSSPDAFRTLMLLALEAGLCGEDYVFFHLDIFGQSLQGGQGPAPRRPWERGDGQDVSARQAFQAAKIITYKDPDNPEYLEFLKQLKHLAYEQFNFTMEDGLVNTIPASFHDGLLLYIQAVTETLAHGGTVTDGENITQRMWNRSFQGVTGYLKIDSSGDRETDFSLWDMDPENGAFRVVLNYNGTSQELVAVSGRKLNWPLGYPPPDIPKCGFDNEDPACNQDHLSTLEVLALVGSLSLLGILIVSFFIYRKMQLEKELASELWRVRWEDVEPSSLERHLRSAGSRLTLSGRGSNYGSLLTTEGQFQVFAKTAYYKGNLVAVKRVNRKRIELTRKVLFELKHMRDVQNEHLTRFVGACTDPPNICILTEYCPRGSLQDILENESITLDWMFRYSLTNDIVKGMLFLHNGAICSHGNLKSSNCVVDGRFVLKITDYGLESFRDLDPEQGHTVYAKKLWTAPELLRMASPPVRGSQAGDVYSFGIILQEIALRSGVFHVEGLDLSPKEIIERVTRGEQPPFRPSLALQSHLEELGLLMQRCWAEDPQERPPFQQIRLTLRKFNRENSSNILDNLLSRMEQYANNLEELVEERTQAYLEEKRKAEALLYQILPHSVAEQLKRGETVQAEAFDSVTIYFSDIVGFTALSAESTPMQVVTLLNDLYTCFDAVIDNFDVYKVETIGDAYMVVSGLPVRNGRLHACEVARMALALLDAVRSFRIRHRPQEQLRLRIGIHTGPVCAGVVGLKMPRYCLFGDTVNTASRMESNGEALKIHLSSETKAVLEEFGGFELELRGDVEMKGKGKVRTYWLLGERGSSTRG
#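 Compound pre-incubated 30 min at room temperature on GloSensor-loaded HEK293 cells stably carrying hNpr1 and the pGS-40F cGMP biosensor. Stimulation uses hNppA at 0.1 nM final; luminescence is taken at baseline and 20 min post-agonist.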
# HEK293 tox: cytotoxic compounds in HEK 293 cells; HEK 293 viability, ATP luminescence (CellTiter-Glo), 48-72 h; Potency, µM (highest dose often 115 µM), without a hit: at the top dose activity change, negative = cytotoxicity, actives largely listed as inhibitors; 94,000 tested, 6.6% active; AID 1345083; further: on the % scale 0 is the no-effect control and ±100 the full control effect; nearly all actives have a fitted effect of over 60% in size
#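 Read-out: CellTiter-Glo ATP luminescence. Cells: HEK 293, 250 cells/well. Exposure: 48 or 72 hr, 37 degree Celsius.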
# FLuc inh-1: Photinus pyralis luciferase inhibition | purified P. pyralis luciferase, luminescence, biochemical | Potency, µM (highest dose often 115 µM), actives largely listed as inhibitors | 76,000 tested, 2.5% active; further: on the % scale 0 is the no-effect control and ±100 the full control effect; nearly all actives have a fitted effect of over 65% in size
#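 Cell-free enzyme assay, 10nM P. pyralis luciferase, luciferin and ATP each at 10uM. Inhibition profiled over a 6-point titration, read as luminescence.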
# FLuc SDR no ATP: firefly luciferase binding stabilization, ATP absent | 1,300 tested, 7.8% active | Potency, µM (series often up to 32.7 µM), without a hit: top-dose activation (signal gain), actives largely listed as activators | shares compounds with FLuc inh-1 | Purified FLuc-C-HiBiT, Nano-Glo HiBiT luminescence, no ATP; further: nearly all actives have a fitted effect of over 55% in size
# FLuc SDR ATP: stabilizes firefly luciferase with ATP present; shares compounds with FLuc inh-1; purified FLuc-C-HiBiT + ATP, HiBiT complementation luminescence; Potency, µM (highest dose often 32.7 µM), without a hit: at the highest dose activation (gain of signal), usual class: activators; 1,300 tested, 8.7% active;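 further: signal reports ligand binding via conformational change of the enzyme rather than luciferase catalysis; % of control where 0% means no effect; nearly all actives have a fitted effect of over 55% in size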
# FLuc inh-2: inhibitors of firefly luciferase enzymatic activity. shares compounds with FLuc inh-1. purified FLuc-C-HiBiT enzyme, luciferin luminescence. Potency, µM (highest dose often 32.7 µM), inactives show top-dose activity change, negative = inhibition, actives largely listed as inhibitors. 1,300 tested, 42% active; further: on the % scale 0 is the no-effect control and ±100 the full control effect; nearly all actives have a fitted effect of over 70% in size
# Numbers without * were called inactive; i = inactive; ? = inconclusive; · = not tested or not shown; [ ] = dose if it differs, or a comment. The list is not random: actives were taken first. Their share in the collection is about 11%. Unless noted, the call rests on the fitted dose curve; in most records, active means well fitted curve in the direction sought with a large enough effect; inconclusive means small, poorly fitted or top-dose-only effect, or another doubt; inactive means no such curve, though single readings can be large; an effect the other way counts as inactive or inconclusive. Potency means the concentration at half of the fitted maximal effect.
SMILES,NIH3T3 tox,NPR1 antag,HEK293 tox,FLuc inh-1,FLuc SDR no ATP,FLuc SDR ATP,FLuc inh-2
Cc1ccc([S+](=O)([O-])N2CCCN(CCn3nc4n(c3=O)CCCC4)CC2)cc1,-24%,·,-17%,·,·,·,·
Cc1cn2nc(C(=O)Nc3ccc(OC(F)(F)F)cc3)cc2c(N2CCSCC2)n1,?,4%,?,i,·,·,·
C[C@H]1CCCN1C(=O)c1nnc(CNc2ccc(OC(F)(F)F)cc2)n1-c1ccccc1,-22%,0%,?,i,·,·,·
O=C(Nc1ccccc1C(=O)O)c1ccccc1,·,·,·,·,18%,10%,?
CCC(=O)N1CCc2ccc(C(=O)NC3CCCCC3)cc21,-15%,?,-20%,2.2µM*,?,?,?
COc1cc(OC)c(NC(=O)Cn2c(SCc3ccccc3F)nc3cccnc32)cc1Cl,·,·,·,·,18%,12%,-8%
Cn1ccc2c(C(=O)NCc3cccnc3)nc(-c3ccc(N4CCOCC4)cc3)cc21,?,-11%[70.6 µM],112µM*,14µM*,15%[49.3 µM],11%[49.3 µM],?
OCC1(CC2CC2)CCCN(c2nc(-c3ccccc3)no2)C1 (stereo unspecified),?,-4%,?,14µM*,11%,13%,-12%
Cc1ccc(-c2noc(-c3ccccc3Br)n2)cc1,·,·,·,·,?,?,1.6µM*
Cc1cc(F)ccc1NC(=O)c1csc2c1CCC(C)C2 (stereo unspecified),·,·,·,·,26%,20%,?
O=C1CC2(CCN(Cc3cccc4ccccc34)CC2)Oc2cc(Cl)ccc21,?,14%,?,i,·,·,·
CN(Cc1ccccc1)C(=O)c1cccc2c1CCN2C(=O)Nc1ccccc1,?,8.9µM*,?,0.79µM*,16%,0.39µM*,0.28µM*
Cc1ccc(C(=O)N2CCN(C(=O)c3nc4cccnc4n(C4CCCC4)c3=O)CC2)cc1,1%,·,i,·,·,·,·
Fc1ccc(NCc2ccccc2-c2nnc(-c3ccccc3Cl)o2)cc1Cl,·,·,·,·,17%,9%,?
COc1cccc(CN2CCc3nc(Nc4ccc5c(c4)OCCO5)ncc3C2)c1,·,·,·,·,17%,13%,?
Cc1ccsc1CNC(=O)c1cccc(C#CC(C)(C)O)c1,?,-15%,?,?,·,·,·
O=C(NC1CCCCCC1)C1CCN(C(=O)c2ncn3c2COC(c2ccccc2)C3)CC1 (stereo unspecified),i,-2%,11%,13µM*,13%,?,7.9µM*
Cc1cc(C)cc(-c2ccc(CN3CC4CCC(C3)N4c3ccc(C(F)(F)F)cc3)cc2)c1,-18%,·,-3%,·,·,·,·
O=C(c1ccccc1)N1CCC2(CC1)Cc1ccccc1NC2=O,?,0%[70.6 µM],?,i,·,·,·
COc1ccc(-c2cc(N3CCCC(NC(=O)c4ccc5c(c4)OCO5)C3)n[nH]2)cc1 (stereo unspecified),?,-20%,?,11µM*,24%,15%,?
COc1ccc(-c2ccc(CN3CC(C)(NC(C)=O)C3)s2)cn1,·,·,·,·,17%[49.3 µM],12%[49.3 µM],?
O=C([C@@H]1C[C@H](F)CN1C(=O)C1(c2ccccc2)CC1)N1CCCCC1,-20%,·,-13%,·,·,·,·
CN(C)c1cccc(C(=O)Nc2ccc(-c3nc4ccccc4s3)cc2)c1,·,·,·,·,30%,?,?
Cc1cnc(CCNC(=O)C2(c3ccccc3)CC2)n1CC1CC1,-26%,·,-20%,·,·,·,·
CS(=O)(=O)c1ccc(CN2CCN3C(=O)N(c4ccccc4)C[C@H]3C2)cc1,?,-1%[70.6 µM],?,i,·,·,·
SMILES,NIH3T3 tox,NPR1 antag,HEK293 tox,FLuc inh-1,FLuc SDR no ATP,FLuc SDR ATP,FLuc inh-2
CC(C)(C)C1CCc2nc(NC(=O)c3cccc(Cl)c3)sc2C1 (stereo unspecified),·,·,·,·,17%,16%,2.5µM*
c1ccc(COc2ccccc2-c2nc3ccccc3s2)cc1,·,·,·,·,16%,13%,?
CN(Cc1ccc(-n2cccn2)cc1)Cc1nc(Cc2cccc(F)c2)no1,-20%,2%,?,i,·,·,·
Cc1ccc(-c2cc(C(=O)NCc3c(C)cc(C)[nH]c3=O)c3c(c2)N(C(C)C)CCO3)cc1,?,-2%,?,i,·,·,·
Cc1ccc(C(=O)NC2CCN(Cc3cccc(-c4cccs4)c3)CC2)cc1,-29%,·,?,·,·,·,·
CCOc1ccc(-n2nc(CO)c(C(=O)NCc3cccc(OC)c3)n2)cc1,·,·,·,·,23%,15%,?
COc1ccc(CC(=O)N2CCCN(c3cc(-c4ccc(Br)cc4)[nH]n3)CC2)cc1OC,?,?,?,i,·,·,·
Cc1ccc2nc(-c3cccc(NC(=O)CSc4ccc(Cl)cc4)c3)oc2c1,·,·,·,·,31%,18%,?
Cc1ccc(-c2nnc(SCc3ccccc3)o2)cc1,·,·,·,·,15%,18%,?
CC(=O)NCCNC(=O)c1ccc2c(=O)n(CCc3ccccc3)c(=O)[nH]c2c1,·,·,·,·,10%,14%,?
COc1ccc(-c2ccnc(N[C@H]3CO[C@H]4[C@@H]3OC[C@H]4OCC(=O)N(C)C)n2)cc1,?,-2%[70.6 µM],?,i,·,·,·
CNC(=O)c1cc(C2CC2)nc2c1c(C1CCN(C(=O)CN(C)C)CC1)nn2C,-3%,·,0%,·,·,·,·
O=C(COc1ccc(F)cc1)N1CCOc2ccc(CN3CCc4ccccc4C3)cc2C1,?,?,?,i,·,·,·
Cc1ccc2nc(-c3ccc(NC(=O)c4ccccc4S(C)(=O)=O)cc3)sc2c1,·,·,·,·,13%,13%,?
COC(=O)C1=C(C)N=C2SC=C(CC(=O)Nc3ccc(OC)cc3)N2C1c1cccc(OC)c1 (stereo unspecified),?,-6%,?,i,·,·,·
O=C(COc1ccc(Cl)cc1)Nc1ccc(O)c(-c2nc3ccccc3s2)c1,·,·,·,·,13%,9%,3%
CCOc1ccccc1C(=O)NC1CCN(c2cc(-c3ccccc3)[nH]n2)C1 (stereo unspecified),?,2%,?,i,·,·,·
Cc1ccc(NC(=O)c2ccc3c(c2)N(C)C2CCCN2C3=O)cc1C (stereo unspecified),-4%,-1%,2%,13µM*,11%,?,?
COc1ccccc1-n1c(=O)c(C(=O)N2CCN(C(=O)c3cccc(Cl)c3)CC2)nc2cccnc21,1%,·,-3%,·,·,·,·
O=C(Nc1ccc2c(c1)OCCO2)N1CCCCCC1c1nc(-c2cccnc2)no1 (stereo unspecified),?,·,-2%,·,·,·,·
Cc1ccc(S(=O)(=O)N2CC(C(=O)NC3CCCCC3)C3(CCOCC3)C2)cc1F (stereo unspecified),-18%,0%,4%,i,·,·,·
Fc1c(Cl)cccc1Nc1ncncc1-c1nc(-c2ccccc2)no1,-1%,-10%,i,i,·,·,·
CC1CCc2nn3ccn(CC(=O)NCc4ccccc4)c(=O)c3c2C1 (stereo unspecified),-25%,4%,?,i,·,·,·
COc1ccc(C(=O)N[C@@H]2CN(Cc3cccc(OC)c3)CCC[C@H]2O)cc1,-23%[174 µM],-2%[70.6 µM],-26%[172 µM],i,·,·,·
